Data from PubChem BioAssay AID1159580 (chemical genetic matrix, 2015).
Where “and” joins values, the source holds several entries; their conditions need not be identical. Equal values may be shown once. Screen size: about 5,500 compounds; about 2,000 (36%) were called active. Roughly 18% stayed inconclusive and do not appear here. No stated cut-off is given here; in the data, active means normalized growth mostly below about 0.91 (no sharp cut-off); inconclusive means no clear call, values can overlap the other calls; inactive means mostly above about 0.92. The list shows a part of the results.

Assay: chemical genetic growth profiling, strain panel (AID 1159580);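 further: tested at 20 µM; growth read once vehicle control cultures reached saturation at 30 °C; 1 = growth at the plate median or of vehicle wells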
Conditions: S. cerevisiae deletion strains, growth OD

Measured: normalized growth

Nc1nc(N)c2nc(-c3ccccc3)c(N)nc2n1
inactive: locus YAL013W, strain DEP1, stronger effect = lower value 1 | locus YAL021C, strain ccr4, stronger effect = lower value 1.01 | locus YAL026C, strain drs2, stronger effect = lower value 1.01 | locus YAL030W, strain snc1, stronger effect = lower value 0.998 | locus YAL040C, strain CLN3, stronger effect = lower value 0.986 | locus YBL061C, strain skt5, stronger effect = lower value 1 | locus YBR009C, strain hhf1, stronger effect = lower value 0.969 | locus YBR021W, strain FUR4, stronger effect = lower value 1.01 | locus YBR023C, strain chs3, stronger effect = lower value 0.997 | locus YBR171W, strain sec66, stronger effect = lower value 1.01 | locus YBR229C, strain ROT2, stronger effect = lower value 1 | locus YBR231C, strain swc5, stronger effect = lower value 1 | locus YBR279W, strain paf1, stronger effect = lower value 0.994 | locus YCL011C, strain gbp2, stronger effect = lower value 0.992 | locus YCL016C, strain dcc1, stronger effect = lower value 0.999 | locus YCL029C, strain bik1, stronger effect = lower value 1.01 | locus YCL061C, strain MRC1 (second series), stronger effect = lower value 0.989 | locus YCL061C, strain MRC1, stronger effect = lower value 1.01 | locus YCL069W, strain vba3, stronger effect = lower value 1 | locus YCR088W, strain abp1, stronger effect = lower value 0.992 | locus YDL005C, strain med2, stronger effect = lower value 1.01 | locus YDL035C, strain GPR1, stronger effect = lower value 1.01 | locus YDL040C, strain nat1, stronger effect = lower value 1.01 | locus YDL074C, strain BRE1, stronger effect = lower value 0.973 | locus YDL101C, strain DUN1, stronger effect = lower value 1.01 | locus YDL134C, strain PPH21, stronger effect = lower value 1 | locus YDL185W, strain tfp1, stronger effect = lower value 1.01 | locus YDL192W, strain arf1, stronger effect = lower value 1.01 | locus YDR001C, strain nth1, stronger effect = lower value 1.02 | locus YDR069C, strain doa4, stronger effect = lower value 1 | locus YDR101C, strain arx1, stronger effect = lower value 0.999 | locus YDR137W, strain rgp1, stronger effect = lower value 1 | locus YDR150W, strain NUM1, stronger effect = lower value 0.987 and 0.981 | locus YDR159W, strain sac3, stronger effect = lower value 0.951 | locus YDR162C, strain NBP2, stronger effect = lower value 1.01 | locus YDR195W, strain ref2 1 | locus YDR297W, strain sur2, stronger effect = lower value 1 | locus YDR318W, strain mcm21, stronger effect = lower value 1 | locus YDR334W, strain swr1, stronger effect = lower value 1 | locus YDR335W, strain msn5, stronger effect = lower value 1 | locus YDR363W, strain ESC2, stronger effect = lower value 1 | locus YDR388W, stronger effect = lower value 1.01 | locus YDR392W, strain spt3, stronger effect = lower value 0.946 | locus YDR502C, strain sam2, stronger effect = lower value 1 | locus YEL003W, strain gim4, stronger effect = lower value 1.01 | locus YEL037C, strain rad23, stronger effect = lower value 0.997 | locus YEL061C, strain CIN8 (second series), stronger effect = lower value 1 | locus YEL061C, strain CIN8, stronger effect = lower value 1 | locus YER002W, strain NOP16, stronger effect = lower value 1 | locus YER015W, strain faa2, stronger effect = lower value 0.993 | locus YER016W, strain bim1, stronger effect = lower value 0.966 | locus YER110C, stronger effect = lower value 1.01 | locus YER111C, strain swi4, stronger effect = lower value 1.01 | locus YER155C, strain BEM2 (second series), stronger effect = lower value 0.957 | locus YER155C, strain BEM2, stronger effect = lower value 1.01 | locus YER167W, strain BCK2, stronger effect = lower value 1.01 | locus YFR010W, strain ubp6, stronger effect = lower value 1.02 | locus YGL078C, strain dbp3, stronger effect = lower value 1.01 | locus YGL086W, strain mad1, stronger effect = lower value 1 | locus YGL167C, strain pmr1, stronger effect = lower value 1.01 | locus YGL173C, strain kem1, stronger effect = lower value 1 | locus YGL227W, strain vid30, stronger effect = lower value 1.01 | locus YGL240W, strain doc1, stronger effect = lower value 1 | locus YGL248W, strain PDE1, stronger effect = lower value 0.999 | locus YGL253W, strain hxk2, stronger effect = lower value 0.99 | locus YGR078C, strain PAC10, stronger effect = lower value 0.996 and 0.977 | locus YGR135W, strain pre9, stronger effect = lower value 1.01 | locus YGR229C, strain SMI1, stronger effect = lower value 1.02 | locus YGR252W, strain gcn5, stronger effect = lower value 0.939 | locus YHR013C, strain ard1, stronger effect = lower value 0.978 | locus YHR027C, strain rpn1, stronger effect = lower value 1 | locus YHR030C, strain SLT2, stronger effect = lower value 0.999 and 0.991 | locus YHR079C, strain IRE1 (second series), stronger effect = lower value 1.02 | locus YHR079C, strain IRE1, stronger effect = lower value 0.975 | locus YHR094C, strain hxt1, stronger effect = lower value 1 | locus YHR129C, strain ARP1, stronger effect = lower value 0.993 | locus YHR142W, strain chs7, stronger effect = lower value 0.996 | locus YHR200W, strain rpn10, stronger effect = lower value 1.01 | locus YIL066C, strain RNR3, stronger effect = lower value 1 | locus YIL073C, strain SPO22, stronger effect = lower value 1.05 | locus YIL125W, strain kgd1, stronger effect = lower value 1.01 | locus YIR030C, strain dcg1, stronger effect = lower value 1.01 | locus YJL092W, strain hpr5, stronger effect = lower value 1.01 | locus YJL095W, strain BCK1 (second series), stronger effect = lower value 1.01 | locus YJL095W, strain BCK1, stronger effect = lower value 0.988 | locus YJL115W, strain asf1, stronger effect = lower value 1 | locus YJL129C, strain trk1, stronger effect = lower value 0.993 | locus YJL134W, strain LCB3, stronger effect = lower value 1 | locus YJL154C, strain vps35, stronger effect = lower value 0.992 | locus YJL164C, strain tpk1, stronger effect = lower value 0.981 | locus YJL166W, strain qcr8, stronger effect = lower value 1.02 | locus YJL168C, strain set2, stronger effect = lower value 1.01 | locus YJL187C, strain SWE1 (second series), stronger effect = lower value 1 | locus YJR043C, strain POL32, stronger effect = lower value 0.994 | locus YJR066W, strain TOR1, stronger effect = lower value 0.938
